target: PUM1 PUF domain R1-RVS (Homo sapiens, UniProt Q14671 828-1176, S863R;R864V;Q867S); assay: yeast three-hybrid, YBZ-1, SC-Leu-His + 0.5 mM 3-AT, 4 days; settings: tags: N-Gal4 AD-HA kept; label: inside an RPR1-promoter hybrid RNA with tandem MS2 sites; ssRNA
Outline: (§1)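 A centromeric plasmid in strain YBZ-1 co-expressed Pumilio-1 PUF domain libraries, randomized at the three base-contacting residues of each repeat, with matching RNA elements; the strain carries a LexA–MS2 coat fusion and a HIS3 reporter. After four days on SC-Leu (input) or SC-Leu-His + 0.5 mM 3-AT (selection), the repeat regions were PCR-amplified and Illumina-sequenced. The interaction score is the log change in variant frequency from input to selection, using log2 and a pseudocount of 1 where absent.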

Row | Sequence | binding signal
1 | GGCUAGAACUAGUGGAUCCCCCGGCGCCCGGCGGCUCGAGCCCGGGUAAGUGUAAAUCGUCUGCAUGCCGCCGGGCGCCAUGCCUGCAGGUCGACUCUAGAAAACAUG | 4.31 log2 enrichment (interaction score)
2 | GGCUAGAACUAGUGGAUCCCCCGGCGCCCGGCGGCUCGAGCCCGGGUAAGUGUAAAUUGUCUGCAUGCCGCCGGGCGCCAUGCCUGCAGGUCGACUCUAGAAAACAUG | 3.69 log2 enrichment (interaction score)
3 | GGCUAGAACUAGUGGAUCCCCCGGCGCCCGGCGGCUCGAGCCCGGGUAAGUGUAAAUGGUCUGCAUGCCGCCGGGCGCCAUGCCUGCAGGUCGACUCUAGAAAACAUG | 1.89 log2 enrichment (interaction score)

target: PUM1 PUF domain R1-RGS (Homo sapiens, UniProt Q14671 828-1176, S863R;R864G;Q867S); assay: as above; settings: tags: N-Gal4 AD-HA kept; label: inside an RPR1-promoter hybrid RNA with tandem MS2 sites; ssRNA
Outline: as §1

Row | Sequence | binding signal
4 | GGCUAGAACUAGUGGAUCCCCCGGCGCCCGGCGGCUCGAGCCCGGGUAAGUGUAAAUCGUCUGCAUGCCGCCGGGCGCCAUGCCUGCAGGUCGACUCUAGAAAACAUG | 2.68 log2 enrichment (interaction score)
5 | GGCUAGAACUAGUGGAUCCCCCGGCGCCCGGCGGCUCGAGCCCGGGUAAGUGUAAAUUGUCUGCAUGCCGCCGGGCGCCAUGCCUGCAGGUCGACUCUAGAAAACAUG | 2.53 log2 enrichment (interaction score)
6 | GGCUAGAACUAGUGGAUCCCCCGGCGCCCGGCGGCUCGAGCCCGGGUAAGUGUAAAUGGUCUGCAUGCCGCCGGGCGCCAUGCCUGCAGGUCGACUCUAGAAAACAUG | 0.85 log2 enrichment (interaction score)

Source: PMC8384837, “Expanding the binding specificity for RNA recognition by a PUF domain”
